From PubChem
DT40 TDP1 CPT: DT40-hTDP1 cell growth loss with CPT; chicken DT40 Tdp1-/-;hTDP1 cells + 20 nM CPT, ATP luminescence, 48 h; Potency, µM (titrated, usually from 46.2 µM), without a hit: at the top dose activity change, negative = growth inhibition, actives largely listed as inhibitors; 420,000 compounds, 12% hits; also: potency is read from the fitted curve at half-maximal effect; % is scaled to controls: 0 for no effect and ±100 for the full control effect; nearly all actives have a fitted effect of over 55% in size
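Chicken DT40 Tdp1-/- cells complemented with human TDP1, 400 cells/well, exposed to compounds plus 20 nM camptothecin for at least 48 h at 37 C; viability read as ATP content by CellTiter-Glo luminescence.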
HepG2 viability: kills HepG2 cells in TGF-b inhibitor counter-screen; Potency, µM (top dose mostly 46.1 µM), without a hit: top-dose activity change, negative = cytotoxicity, actives largely listed as cytotoxic; AID 588856; HepG2 CAGA-GFP viability, ATP luminescence, 18 h; 410,000 compounds, 0.76% hits; also: potency is read from the fitted curve at half-maximal effect
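CellTiter-Glo luminescence gave cytotoxicity after 18 hours at 37 degrees C. The cells were HepG2 CAGA-GFP in 1% FBS DMEM, stimulated with 500 pg/mL TGF-beta after compound addition. %Activity was normalised to no-cell wells (complete cell-killing) and DMSO (no toxicity), and curves were fitted and classified.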
IL1B secr inh: blocks inflammasome-driven IL-1 beta release; THP-1 LPS/ATP IL-1B secretion, AlphaLISA, 16 h; stronger effect = lower value; activity change, % at 57.5 µM; 360,000 compounds, 4.7% hits; in the data active = activity change below about -50%; inconclusive = mostly about -30% to -49%; also: % is scaled to controls: 0 for no effect and ±100 for the full control effect
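Secreted IL-1B measured by AlphaLISA bead assay after 16 h compound exposure of THP-1 cells; compounds (final up to 57.5 uM) added 1 h before LPS (250 ng/mL) and ATP (1.25 mM) stimulation; lower signal means less secretion.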
DT40 TDP1 no CPT: qHTS for Inhibitors of human tyrosyl-DNA phosphodiesterase 1 (TDP1): qHTS in cells in absence of CPT; DT40 Tdp1-/- hTDP1 cells, no CPT, ATP luminescence, 48 h; AID 686978, 2013; Potency, µM (doses to about 46.2 µM), inactives show at the top dose activity change, negative = growth inhibition, most hits filed as inhibitors; 420,000 compounds, 15% hits; also: potency is read from the fitted curve at half-maximal effect; % is scaled to controls: 0 for no effect and ±100 for the full control effect; nearly all actives have a fitted effect of over 55% in size
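A cellular qHTS used chicken DT40 cells lacking endogenous Tdp1 but carrying stably transfected human TDP1. Compounds were applied without camptothecin, and cell growth kinetics were judged by ATP-dependent luminescence after ≥48 hr.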
TDP1 block: blocks human tyrosyl-DNA phosphodiesterase 1; Q9NUW8; recombinant TDP1, AlphaScreen DNA substrate cleavage; Potency, µM (highest dose often 130 µM), without a hit: at the top dose activity change, negative = inhibition, most hits filed as inhibitors; 350,000 compounds, 0.28% hits; also: potency is read from the fitted curve at half-maximal effect; % is scaled to controls: 0 for no effect and ±100 for the full control effect; nearly all actives have a fitted effect of over 40% in size
Target sequence (Q9NUW8 whole entry, looked up): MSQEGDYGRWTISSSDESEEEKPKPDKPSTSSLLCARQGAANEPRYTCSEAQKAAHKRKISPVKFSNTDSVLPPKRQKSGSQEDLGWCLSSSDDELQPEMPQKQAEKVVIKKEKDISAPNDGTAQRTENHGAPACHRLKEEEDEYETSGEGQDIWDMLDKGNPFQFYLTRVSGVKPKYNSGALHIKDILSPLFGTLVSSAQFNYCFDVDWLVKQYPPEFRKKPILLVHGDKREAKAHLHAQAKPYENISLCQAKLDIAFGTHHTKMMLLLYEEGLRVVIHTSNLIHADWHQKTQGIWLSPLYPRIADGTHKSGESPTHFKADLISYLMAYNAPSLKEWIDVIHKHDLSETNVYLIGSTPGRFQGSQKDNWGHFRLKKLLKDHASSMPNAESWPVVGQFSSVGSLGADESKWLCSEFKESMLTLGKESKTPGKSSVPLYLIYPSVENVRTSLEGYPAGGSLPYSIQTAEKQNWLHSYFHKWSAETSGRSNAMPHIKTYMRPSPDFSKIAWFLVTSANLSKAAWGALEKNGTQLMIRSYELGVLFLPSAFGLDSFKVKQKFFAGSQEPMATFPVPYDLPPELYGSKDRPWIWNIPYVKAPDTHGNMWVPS
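Recombinant human Tdp1 (E. coli-expressed, 1 nM final) preincubated with compounds 15 min at room temperature, then 5'-biotin/3'-phosphotyrosine-FITC DNA substrate (15 nM final) added for 5 min. AlphaScreen beads (10 ug/ml final) added 10 min; cleavage lowers signal.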
TGFb SMAD3 inh: inhibitors of TGF-b signaling. HepG2 CAGA-GFP TGF-b/SMAD3 reporter, GFP fluorescence, 18 h; TGF-beta stimulated, 500 pg/mL final. Potency, µM (titrated, usually from 46.1 µM), for inactives: at the highest dose activity, negative = inhibition, actives largely listed as inhibitors. 410,000 compounds, 1.2% hits. AID 588855; also: potency is read from the fitted curve at half-maximal effect; % is scaled to controls: 0 for no effect and ±100 for the full control effect; nearly all actives have a fitted effect of over 65% in size
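First, reporter cells (HEPG2 CAGA-GFP) rested 2 h at 37 degrees C. Next, compounds were pinned in and TGF-beta added to 500 pg/mL final. After 18 h, GFP was imaged per cell and summed per well.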
* marks the source's active call; other numbers are inactive results; ? = inconclusive; / = no result shown; [ ] = remark or other dose. Rows were chosen to be rich in hits. Some 19% of all compounds tested hit in one or more screens of this group. Unless noted, calls follow the shape of the dose curve; as a rule, active = well fitted curve in the direction sought with a large enough effect; inconclusive = small, poorly fitted or top-dose-only effect, or another doubt; inactive = no such curve, though single readings can be large; an effect the other way counts as inactive or inconclusive.

SMILES | DT40 TDP1 CPT | HepG2 viability | IL1B secr inh | DT40 TDP1 no CPT | TDP1 block | TGFb SMAD3 inh
Cc1ccc2c(c1)ncc[n+]2CC(=O)c1ccc(F)cc1 | 10µM* | -28.5% | / | 10µM* | / | ?
Cc1ccc(/C=N/NC(=O)c2cc3c(ccc4ccccc43)o2)cc1[N+](=O)[O-] | 25.9µM* | 3.1% | -16.8 | ? | 1.0% | 21.9%
COc1ccc(Cl)c(N2CCN(CCCNC(=O)Nc3ccc(C)cc3)CC2)c1 | ? | -49.7% | -56.0* | ? | 6.8% | ?
O=C(c1ccc([N+](=O)[O-])cc1)N(Cc1ccccc1)c1ccccn1 | 19.8% | 13.6% | -9.5 | -16.9% | 5.9% | 13.2%
COc1cccc(-n2c(SCC(N)=O)nc3c(oc4ccccc43)c2=O)c1 | ? | -15.0% | / | -27.4% | 1.0% | -21.7%
COc1ccc(NS(=O)(=O)c2ccc(O)c(NC(=O)c3cc4c(C)nn(-c5ccc(F)cc5)c4s3)c2)cc1 | -27.9% | -92.1% | ? | ? | 2.7% | ?
CC(=O)Nc1ccc(-c2ccnc3c2CC(C)(C(=O)Nc2cccc(Oc4ccccc4)c2)O3)cc1 (stereo not drawn) | 25.9µM* | -15.5% | -21.7 | 16.4µM* | / | -29.4%
CC(=O)N1CC[n+]2c(-c3ccc(Cl)cc3)csc21 | 25.9µM* | -2.4% | -1.8 | 23.1µM* | 0.0% | -22.6%
O=c1[nH]c(=S)c2n[nH]nc2[nH]1 | 7.6% | 19.3% | / | -23.0% | / | 2.8%
Cc1ccc(S(=O)(=O)N2CCOCC2)cc1NC(=O)CSc1nnnn1C1CC1 | -18.9% | 4.2% | -0.1 | 0.3% | / | -3.5%
COc1ccc2c(c1)CCCC(Br)C2=O (stereo not drawn) | 5.17µM* | -10.5% | -66.8* | 3.26µM* | / | ?
N=c1c2c(-c3ccccc3)c(-c3ccccc3)oc2ncn1CCN1CCOCC1 | ? | -46.1% | ? | 16.4µM* | -1.0% | 0.2%
O=C(c1cc(F)c(F)cc1Cl)N1CCCc2ccccc21 | 0.6% | 1.4% | 22.5 | ? | -1.4% | 4.0%
CCOc1cc(-c2noc(N)c2C(=O)OC)cc(OCC)c1OCC | -12.8% | 5.0% | -105.7* | ? | 5.1% | -2.4%
O=C1C=C(c2cc(Cl)cc(Cl)c2)C[C@@H](c2ccc3c(c2)OCO3)C1 | -1.4% | -36.0% | 6.0 | -29.6% | 1.0% | -15.1%
CCOc1ccc(-c2cc(N)n(S(=O)(=O)c3ccc(OC)cc3)n2)cc1 | ? | 14.3% | -8.2 | ? | 0.0% | -22.7%
Cc1ccccc1CN1C(=O)c2ccccc2C1c1nnnn1-c1ccc2c(c1)OCCO2 (stereo not drawn) | 5.17µM* | / | 98.5 | 4.11µM* | / | /
COc1ccc(/C=C2\Oc3cc(OC(=O)N4CCOCC4)ccc3C2=O)cc1 | 18.4µM* | 8.5% | -1.4 | 13µM* | 0.0% | 9.2%
O=C(NCCCc1nc2ccccc2n1Cc1ccccc1F)c1ccco1 | ? | -24.7% | / | ? | 8.6% | ?
O=C(NCc1cccnc1)c1cc(C2CCCN(S(=O)(=O)c3cccc4cccnc34)C2)on1 (stereo not drawn) | 23.1µM* | 1.7% | 8.1 | 20.6µM* | / | 5.8%
CN(C)CCCNc1c2ccccc2nc2ccccc12 | 2.91µM* | 9.1% | -102.6* | 2.59µM* | / | ?
CN(c1ccccc1C(=O)O)S(C)(=O)=O | 9.7% | 18.4% | -0.6 | -7.1% | 5.1% | 25.4%
CCSc1ncc(Cl)c(C(=O)Nc2ccccc2C)n1 | -11.1% | -2.5% | 3.0 | 0.8% | / | 2.7%
